Measurements taken from PubChem BioAssay (NCATS).
Where “and” joins values, the source holds several entries; their conditions need not be identical. Equal values may be shown once. Results filed as inconclusive are left out. Calls of active or inactive are those of the source. Unless noted, the call rests on the fitted dose curve; in most records, active means well fitted curve in the direction sought with a large enough effect; inconclusive means small, poorly fitted or top-dose-only effect, or another doubt; inactive means no such curve, though single readings can be large; an effect the other way counts as inactive or inconclusive.

Legend:
[1] = molecular target: Protein phosphatase 1D (Homo sapiens) (UniProt O15297); assay: RapidFire Mass Spectrometry qHTS Assay for Modulators of WT P53-Induced Phosphatase 1 (WIP1) (AID 1347424); conditions: WIP1 dephosphorylation of phosphopeptide, RapidFire MS; series mostly up to 63 µM;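 further: amount of dephosphorylated VEPPL-S-QETFS peptide product formed by WIP1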; further: potency means the concentration at half of the fitted maximal effect
Sequence of Protein phosphatase 1D (Homo sapiens) (O15297 whole entry, looked up): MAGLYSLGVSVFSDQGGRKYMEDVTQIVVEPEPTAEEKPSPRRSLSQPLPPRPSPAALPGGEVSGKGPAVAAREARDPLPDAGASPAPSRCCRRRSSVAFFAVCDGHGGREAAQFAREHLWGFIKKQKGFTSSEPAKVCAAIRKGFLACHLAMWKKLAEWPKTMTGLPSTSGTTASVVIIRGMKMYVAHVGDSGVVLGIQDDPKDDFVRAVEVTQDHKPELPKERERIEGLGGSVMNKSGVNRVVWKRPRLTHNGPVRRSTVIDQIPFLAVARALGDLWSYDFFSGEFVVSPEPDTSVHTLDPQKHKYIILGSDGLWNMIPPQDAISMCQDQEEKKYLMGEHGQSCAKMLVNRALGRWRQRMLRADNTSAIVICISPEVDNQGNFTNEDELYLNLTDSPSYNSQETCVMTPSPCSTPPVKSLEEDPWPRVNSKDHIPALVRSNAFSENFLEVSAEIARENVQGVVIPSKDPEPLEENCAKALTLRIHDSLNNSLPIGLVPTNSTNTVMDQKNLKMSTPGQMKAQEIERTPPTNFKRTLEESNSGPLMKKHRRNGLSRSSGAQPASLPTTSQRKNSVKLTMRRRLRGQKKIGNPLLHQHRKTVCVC
In short: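 10 nM WIP1 + cpd, 1 h RT; + 2 uM VEPPL-pS-QETFS, 5 min RT; stop 0.5% formic acid; labelled product standard 1 uM; RapidFire MS. Buffer 50 mM Tris pH 7.5, 30 mM MgCl2, 1 mM TCEP.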

[2] = Primary qHTS for inhibitors of La Crosse Virus (LACV) - induced cell death in SH-SY5Y cells (AID 1508616); conditions: SH-SY5Y LACV cytopathicity rescue, ATP luminescence, 6 d; series mostly up to 4.29 µM;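 further: top concentration of the series differs between compounds; higher means more rescue of cells from virus-induced death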
In short: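 Readout was luminescence from ATPLite 1step added after a 6-day LACV infection (0.01 MOI) of SH-SY5Y cells that had received pin-transferred compound 24 hr after seeding.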

[3] = molecular target: Calcium and integrin-binding protein 1 (Homo sapiens) (UniProt Q99828); assay: Primary qHTS for Identification of Calcium Integrin Binding Protein 1 (CIB1) Competitor (AID 1508620); conditions: CIB1-GST / FITC-alphaIIb peptide fluorescence polarization; series mostly up to 114 µM;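 further: GST tagged CIB1 binding a fluorescein labelled alphaIIb integrin peptide tracer; top concentration of the series differs between compounds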
Sequence of Calcium and integrin-binding protein 1 (Homo sapiens) (Q99828 whole entry, looked up): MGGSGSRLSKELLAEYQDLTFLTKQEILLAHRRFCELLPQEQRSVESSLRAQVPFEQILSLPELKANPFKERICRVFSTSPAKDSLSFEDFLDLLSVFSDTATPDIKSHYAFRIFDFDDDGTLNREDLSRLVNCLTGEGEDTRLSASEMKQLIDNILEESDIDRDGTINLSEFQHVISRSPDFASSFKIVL
In short: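 CIB1-GST (1 uM final) and compound incubated 15 min at room temperature before adding FITC-alphaIIb peptide tracer (100 nM final). Competition for binding read by fluorescence polarization (ex 480, em 540) after another 15 min at room temperature.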

[4] = Primary qHTS for small molecule stabilizers of the endoplasmic reticulum resident proteome: Secreted ER Calcium Modulated Protein (SERCaMP) assay (AID 1508630); conditions: SH-SY5Y GLuc-SERCaMP (Gaussia luciferase released on ER calcium loss) secretion, thapsigargin, luminescence; series mostly up to 38.4 µM
In short: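 GLuc-SERCaMP-expressing SH-SY5Y cells, pretreated 16 h with compound, are challenged with thapsigargin to empty ER calcium stores; after 4 h, coelenterazine is added directly to the medium and luminescence is imaged.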

[5] = molecular target: Cytochrome P450 2D6 (Homo sapiens) (UniProt P10635); assay: Cytochrome P450 family 2 subfamily D member 6 (CYP2D6) small molecule antagonists: luciferase biochemical (cell-free) qHTS assay (AID 1645840; active means well fitted curve in the direction sought with a large enough effect in the repeat runs; an effect the other way counts as inactive or inconclusive; further: nearly all actives have a fitted effect of over 55% in size; further: potency means the concentration at half of the fitted maximal effect); conditions: P450-Glo CYP2D6 enzyme, luciferin luminescence, 1 h; series mostly up to 57.4 µM
Sequence of Cytochrome P450 2D6 (Homo sapiens) (P10635 whole entry, looked up): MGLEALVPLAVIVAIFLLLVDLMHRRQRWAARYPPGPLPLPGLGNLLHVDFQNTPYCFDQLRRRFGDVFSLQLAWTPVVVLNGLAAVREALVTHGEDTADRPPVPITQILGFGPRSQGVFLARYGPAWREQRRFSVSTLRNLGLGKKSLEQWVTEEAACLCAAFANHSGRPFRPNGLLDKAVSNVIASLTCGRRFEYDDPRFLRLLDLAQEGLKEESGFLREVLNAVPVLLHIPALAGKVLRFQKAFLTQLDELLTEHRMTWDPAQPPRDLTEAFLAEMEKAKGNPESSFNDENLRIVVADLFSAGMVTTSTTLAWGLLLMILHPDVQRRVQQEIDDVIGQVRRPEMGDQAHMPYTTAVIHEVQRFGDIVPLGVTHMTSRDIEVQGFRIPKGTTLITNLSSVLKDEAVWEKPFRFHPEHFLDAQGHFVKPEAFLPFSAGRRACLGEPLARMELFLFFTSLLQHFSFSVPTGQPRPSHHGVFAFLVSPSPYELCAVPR
In short: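 P450-Glo luminescent screen: recombinant CYP2D6 enzyme–proluciferin substrate mix preincubated with compound 10 min at room temperature, then NADPH regeneration added for 1 h at room temperature. Detection reagent added for 20 min; luciferin light read as relative luminescence units.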

[6] = molecular target: Cytochrome P450 2C9 (Homo sapiens) (UniProt P11712); assay: Cytochrome P450 family 2 subfamily C member 9 (CYP2C9) small molecule antagonists: luciferase biochemical (cell-free) qHTS assay (AID 1645842; active means well fitted curve in the direction sought with a large enough effect in the repeat runs; an effect the other way counts as inactive or inconclusive; further: nearly all actives have a fitted effect of over 55% in size; further: potency means the concentration at half of the fitted maximal effect); conditions: P450-Glo CYP2C9 enzyme assay, luciferin luminescence; series mostly up to 57.4 µM
Sequence of Cytochrome P450 2C9 (Homo sapiens) (P11712 whole entry, looked up): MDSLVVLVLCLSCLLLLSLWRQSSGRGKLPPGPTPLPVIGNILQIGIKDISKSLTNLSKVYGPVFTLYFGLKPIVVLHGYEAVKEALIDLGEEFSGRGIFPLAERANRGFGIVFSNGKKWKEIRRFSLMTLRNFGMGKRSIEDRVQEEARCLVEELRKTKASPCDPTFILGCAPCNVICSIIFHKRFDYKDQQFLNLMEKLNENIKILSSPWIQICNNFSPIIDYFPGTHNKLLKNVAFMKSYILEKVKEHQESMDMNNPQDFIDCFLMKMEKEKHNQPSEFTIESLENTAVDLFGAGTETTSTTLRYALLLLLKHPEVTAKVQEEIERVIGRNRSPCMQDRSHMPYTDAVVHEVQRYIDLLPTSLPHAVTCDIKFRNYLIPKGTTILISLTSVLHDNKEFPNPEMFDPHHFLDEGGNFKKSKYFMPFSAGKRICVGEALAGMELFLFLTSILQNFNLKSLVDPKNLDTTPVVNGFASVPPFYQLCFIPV
In short: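 Luminescence, after 20 min with luciferin detection reagent, reflected CYP2C9 turnover during a 1 h NADPH-driven reaction at 37C. Enzyme-substrate mix contained 0.4% bovine serum albumin and was preincubated with compound 10 min at room temperature.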

[7] = Primary qHTS for inhibitors of nuclear receptor binding SET domain protein 2 (NSD2) in an isogenic RCH-ACV NSD2 p.E1099K mutant (9B) (AID 1645876); conditions: RCH-ACV NSD2 E1099K (9B) viability, CellTiter-Glo, 72 h; series mostly up to 44.9 µM; further: nearly all actives have a fitted effect of over 70% in size; further: potency means the concentration at half of the fitted maximal effect
[8] = A High-Content qHTS Against Drug Library for the Identification of Small Molecules that Inhibit DYT1 Early Onset Primary Dystonia-Associated Cell Pathology (AID 1645839; calls by dose curve; further: potency means the concentration at half of the fitted maximal effect); conditions: HEK293 Flp-In EGFP-delE TorsinA, punctate imaging, 48 h; series mostly up to 46.1 µM
In short: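 In this high-content image screen, delE TorsinA mislocalization in inducible Flp-In 293 cells is scored as %pathology, with cell count serving as the counterscreen. Compound exposure lasts 48 h under tetracycline induction in reduced-serum medium.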

[9] = Primary qHTS for inhibitors of nuclear receptor binding SET domain protein 2 (NSD2) in an RCH-ACV wild type WT cells (2C) (AID 1645877); conditions: RCH-ACV (leukaemia line) NSD2 WT (2C) viability, CellTiter-Glo, 72 h; series mostly up to 44.9 µM; further: nearly all actives have a fitted effect of over 70% in size; further: potency means the concentration at half of the fitted maximal effect
[10] = Validation qHTS assay for inhibitors of Activation Induced Cytidine Deaminase (AID): UDG Counterscreen signal (AID 1347427); conditions: biochemical UDG counterscreen, fluorescence signal; series mostly up to 115 µM
In short: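 Counterscreen read of UDG activity (2 U/mL, 4/3x) in the FRET deamination format with AID (1 uM, 4/3x), DJC20/DJC23 substrates (250 nM, 4x), 4 h at room temperature. NaOH stop, fluorescence at 560 ex/665 em.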

[11] = molecular target: Single-stranded DNA cytosine deaminase (Homo sapiens) (UniProt Q9GZX7); assay: Validation qHTS assay for inhibitors of Activation Induced Cytidine Deaminase (AID): AID signal (AID 1347429); conditions: Recombinant AID, FRET ssDNA deamination with UDG, fluorescence; series mostly up to 115 µM
Sequence of Single-stranded DNA cytosine deaminase (Homo sapiens) (Q9GZX7 whole entry, looked up): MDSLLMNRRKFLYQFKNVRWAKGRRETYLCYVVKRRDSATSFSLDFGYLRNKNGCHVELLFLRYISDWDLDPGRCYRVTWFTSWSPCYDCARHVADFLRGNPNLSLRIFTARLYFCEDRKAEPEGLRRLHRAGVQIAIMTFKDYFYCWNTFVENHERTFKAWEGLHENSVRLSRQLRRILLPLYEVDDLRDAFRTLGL
In short: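 In this coupled qHTS, AID deaminates a FRET-labelled ssDNA substrate in the presence of UDG over 4 hr at room temperature. Compounds span up to 114 uM final.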

[12] = molecular target: Calcium and integrin-binding protein 1 (Homo sapiens) (UniProt Q99828); assay: Validation qHTS for Identification of Calcium Integrin Binding protein 1 (CIB1) Competitor (AID 1508618); conditions: CIB1-GST / FITC-alphaIIb peptide fluorescence polarization; series mostly up to 114 µM
In short: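 Displacement of FITC-alphaIIb peptide (100 nM) from CIB1-GST (1 uM) is monitored by polarization in quantitative HTS format; buffer carries 5 mM CaCl2 and 125 mM NaCl at pH 7.4, incubations are at room temperature.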

Papain (Carica papaya) = Papain (Carica papaya) (UniProt P00784); assay: Primary qHTS assay for inhibitors of the protease papain (AID 1645873); conditions: papain Z-FR-AMC cleavage, AMC fluorescence; series mostly up to 49.8 µM;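 further: papain turnover of Z-FR-AMC read as the AMC fluorescence gain over 10 min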
Sequence of Papain (Carica papaya) (P00784 whole entry, looked up): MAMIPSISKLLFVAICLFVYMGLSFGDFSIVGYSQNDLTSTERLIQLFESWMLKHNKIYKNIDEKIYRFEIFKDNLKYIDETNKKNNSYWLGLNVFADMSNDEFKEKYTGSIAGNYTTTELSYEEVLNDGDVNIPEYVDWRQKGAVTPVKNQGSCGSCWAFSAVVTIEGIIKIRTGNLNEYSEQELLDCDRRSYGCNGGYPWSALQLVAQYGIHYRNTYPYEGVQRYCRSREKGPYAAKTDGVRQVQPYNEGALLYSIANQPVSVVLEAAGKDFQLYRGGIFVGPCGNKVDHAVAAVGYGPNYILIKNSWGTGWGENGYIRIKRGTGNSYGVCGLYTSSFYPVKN

[13] = molecular target: Protein phosphatase 1D (Homo sapiens) (UniProt O15297); assay: Rhodamine-PBP qHTS Assay for Modulators of WT P53-Induced Phosphatase 1 (WIP1) (AID 1347425); conditions: recombinant WIP1, Rhodamine-PBP phosphate fluorescence, real-time; series mostly up to 57.5 µM
In short: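 5 nM WIP1 + 10 uM Rh-PBP, 50 mM Tris pH 7.5, 30 mM MgCl2, 1 mM TCEP, 0.1 mM EGTA, BSA; cpds pinned, 1 hr RT; + 10 uM phosphopeptide; fluorescence 1-min reads x 11 min; delta = f1 - f0.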

[14] = Counterscreen qHTS for small molecule stabilizers of the endoplasmic reticulum resident proteome: GLuc-NoTag assay (AID 1508627); conditions: Gaussia luciferase NoTag secretion counterscreen, luminescence, thapsigargin 100 nM for final 4 h; series mostly up to 76.4 µM;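 further: SH-SY5Y cells given compound then 100 nM thapsigargin to empty ER calcium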
In short: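 Luminescence of Gaussia luciferase secreted into the medium (coelenterazine, 0.07x final, unlysed cells) was the read-out. Human SH-SY5Y neuroblastoma cells constitutively secreting untagged GLuc received compound for 19 h, then 100 nM thapsigargin for 4 h.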

Measured: Potency

C#C[C@]1(O)CC[C@H]2[C@@H]3CCc4cc(OC5CCCC5)ccc4[C@H]3CC[C@@]21C
inactive: [1] | [2] | [3] | [4] | [5] | [7]
active: [6] 8.71 µM

C[C@]12C=CC(=O)C=C1CC[C@@H]1[C@@H]2[C@@H](O)C[C@@]2(C)[C@H]1CC[C@]2(O)C(=O)CO
active: [9] 42.2 nM and 209 nM
inactive: [1] | [2] | [3] | [4] | [8] | [5] | [6]

CC(O)C(=O)O (stereo unspecified)
active: [5] 12.3 µM
inactive: [1] | [2] | [4] | [8] | [6] | [7] | [9]

Oc1c(Cl)cc(Cl)cc1Sc1cc(Cl)cc(Cl)c1O
inactive: [2] | [3] | [4]
active: [1] 12.6 µM | [5] 12 µM | [6] 6.01 µM

COc1cc(C=C2CCC/C(=C\c3ccc(O)c(OC)c3)C2=O)ccc1O
active: [7] 0.237 µM | [9] 0.188 µM
inactive: [1] | [2] | [3]

CCOc1ccc(Cc2nccc3cc(OCC)c(OCC)cc23)cc1OCC
inactive: [1] | [2] | [3] | [4]
active: [5] 13.8 µM | [6] 1.74 µM | [7] 2.37 µM | [9] 2.37 µM

CCN(CCCCOC(=O)c1ccc(OC)c(OC)c1)C(C)Cc1ccc(OC)cc1 (stereo unspecified)
inactive: [1] | [3] | [4] | [8] | [6]

O=C(O)c1cc2cc(Cc3cccnc3)ccc2o1
inactive: [10] | [11] | [2] | [12] | [4] | Papain (Carica papaya)

COC(=O)[C@H]1[C@H]2C[C@H]3c4[nH]c5ccccc5c4CCN3C[C@H]2CC[C@@H]1O
inactive: [10] | [11] | [4] | Papain (Carica papaya)

CCCn1c(=O)[nH]c(=O)c2[nH]cnc21
inactive: [10] | [11] | [2] | [12] | [4] | Papain (Carica papaya)

Nc1ccc(C(=O)Nc2ccccc2N)cc1
active: [7] 9.44 µM | [9] 8.41 µM
inactive: [1] | [3] | [4] | [5] | [6]

Cc1c(C(N)=O)cc([N+](=O)[O-])cc1[N+](=O)[O-]
inactive: [13] | [3] | [4] | [8] | [5] | [6] | [7] | [9]

CCC(NC(C)C)C(O)c1ccc(O)c(O)c1 (stereo unspecified)
inactive: [10] | [11] | [2] | [12] | [4] | Papain (Carica papaya)
active: [6] 15.1 µM

O=C1CCC(c2ccc(-n3ccnc3)cc2)=NN1
inactive: [10] | [11] | [2] | [12] | [4] | Papain (Carica papaya)

COc1cc2c(cc1O)CC[C@@H]1[C@@H]2CC[C@]2(C)[C@@H](O)CC[C@@H]12
inactive: [10] | [11] | [12] | [4] | Papain (Carica papaya)
active: [7] 0.742 µM | [9] 0.59 µM

CC(C)=CCC1C(=O)N(c2ccccc2)N(c2ccccc2)C1=O
active: [7] 16.8 µM | [9] 15 µM
inactive: [2] | [4] | [5] | [6]

CN1C2CCC1CC(OC(=O)c1c[nH]c3ccccc13)C2 (stereo unspecified)
inactive: [10] | [11] | [12] | [14] | Papain (Carica papaya)

CCC(=O)c1c(O)cc(O)cc1O
active: [5] 24.5 µM | [6] 15.5 µM
inactive: [13] | [2] | [3] | [4] | [8] | [7] | [9]

CC(=O)Oc1ccc2c(c1)CC[C@@H]1[C@@H]2CC[C@]2(C)[C@@H](O)CC[C@@H]12
inactive: [1] | [3] | [4] | [8] | [6]
active: [7] 13.3 µM | [9] 8.41 µM

C/C=C(/C(=C/C)c1ccc(O)cc1)c1ccc(O)cc1
inactive: [2] | [3] | [4]
active: [5] 24.5 µM | [6] 17.4 µM | [7] 14.8 µM | [9] 10.5 µM

C1CCc2nnnn2CC1
inactive: [10] | [11] | [2] | [12] | [4] | Papain (Carica papaya)

CC(C)(C)CC(C)(C)c1ccc(O)c(Cc2ccc(Cl)cc2Cl)c1
inactive: [1] | [3] | [4] | [7]
active: [5] 19.5 µM | [6] 3.09 µM

COc1cccc2c1C(=O)c1c(O)c3c(c(O)c1C2=O)C[C@@](O)(C(C)=O)C[C@@H]3O[C@H]1C[C@H](N)[C@H](O)[C@H](C)O1
active: [8] 1.58 µM | [5] 13.8 µM | [7] 2.7 nM and 18.6 nM | [9] 0.0024 µM
inactive: [1] | [4] | [6]

C[N+]1(CCCCC[N+]2(C)CCCC2)CCCC1
inactive: [10] | [11] | [2] | [12] | [4] | [5] | Papain (Carica papaya)

Nc1cc(Cl)c(NC2=NCCN2)c(Cl)c1
inactive: [10] | [11] | [2] | [12] | [4] | Papain (Carica papaya)

CC(CCc1ccccc1)NCC(O)c1ccc(O)c(C(N)=O)c1 (stereo unspecified)
inactive: [10] | [11] | [2] | [12] | [3] | Papain (Carica papaya) | [7] | [9]

CN(C(=O)CN(CCO)CC(=O)N(C)C(C)(C)Cc1ccccc1)C(C)(C)Cc1ccccc1
inactive: [1]
active: [5] 1.38 µM | [6] 15.5 µM | [7] 5.31 µM | [9] 5.31 µM

CCCC1O[C@@H]2C[C@H]3[C@@H]4CCC5=CC(=O)C=C[C@]5(C)[C@H]4[C@@H](O)C[C@]3(C)[C@]2(C(=O)CO)O1 (stereo partly specified)
active: [6] 15.1 µM
inactive: [10] | [11] | [2] | [12] | [4] | Papain (Carica papaya)

CCCCCC=CCC=CCCCCCCCC(=O)OCC
active: [6] 9.77 µM | [7] 23.7 µM | [9] 18.8 µM
inactive: [1] | [3] | [4] | [8]
